Shown are actives, neighbours in structure and some others; about 7.5% of the full set was active somewhere.
ELG1 repair inh: blocks ELG1-dependent DNA repair in HEK293T cells; HEK293T ELG1-luciferase reporter, luminescence, 16 h; DNA damage induced by 5-fluorouridine; AID 504467; Potency, µM (doses to about 46.1 µM), inactives show top-dose activity change, negative = inhibition, hits mostly inhibitors; actives 2.3% (n = 330,000); note: potency is the fitted concentration of half-maximal effect; nearly all actives have a fitted effect of over 55% in size
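Step one: seed 2,000 cells per well. Step two: pin-transfer compound or DMSO alongside 5-fluorouridine. Step three: incubate 16 hr, 37 °C, 5% CO2. Step four: add ONE-Glo, wait 30 min, read luminescence.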
B2AR arrestin: recruits beta-arrestin to the human beta2-adrenergic receptor. AID 492947. actives 0.02% (n = 330,000). beta-arrestin recruitment to beta2AR, cell-based reporter. P07550. Potency, µM (titrated, usually from 46.1 µM), inactives show at the highest dose activation, usual class: activators;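 note: potency is the fitted concentration of half-maximal effect; 0% = DMSO controls and full agonism = EC100 isoproterenol or metaproterenol; nearly all actives have a fitted effect of over 65% in size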
TSHR antagonist: antagonists of human thyroid stimulating hormone receptor. P16473. TSHR-expressing cells, TSH-stimulated cAMP HTRF, 2 h; active compounds read low. activity change, negative = inhibition, % at 11.5 µM. actives 0.2% (n = 330,000);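 active = activity change below a set negative limit, meaning inhibition stronger than a set level, cut at about -70% in these data; inconclusive = activity change between two set negative limits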
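Read-out is FRET at 665 nm (cryptate excitation 337 nm) from a cryptate-tagged anti-cAMP antibody, competed by cell cAMP against cAMP-d2. Compounds are tested on freshly harvested TSHR cells challenged with 4nM TSH (EC80) for 2 hours at 37 deg C.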
RORgamma inh: blocks mouse ROR gamma transcriptional activity | Potency, µM (highest dose often 53.6 µM), without a hit: at the top dose activity change, negative = inhibition, most hits filed as inhibitors | P51450 | actives 5.4% (n = 310,000) | Drosophila S2 Gal4-RORgamma UAS-luciferase reporter, 20 h | AID 2551; note: potency is the fitted concentration of half-maximal effect; nearly all actives have a fitted effect of over 60% in size
Target sequence (P51450 whole entry, looked up, the tested form may be a part): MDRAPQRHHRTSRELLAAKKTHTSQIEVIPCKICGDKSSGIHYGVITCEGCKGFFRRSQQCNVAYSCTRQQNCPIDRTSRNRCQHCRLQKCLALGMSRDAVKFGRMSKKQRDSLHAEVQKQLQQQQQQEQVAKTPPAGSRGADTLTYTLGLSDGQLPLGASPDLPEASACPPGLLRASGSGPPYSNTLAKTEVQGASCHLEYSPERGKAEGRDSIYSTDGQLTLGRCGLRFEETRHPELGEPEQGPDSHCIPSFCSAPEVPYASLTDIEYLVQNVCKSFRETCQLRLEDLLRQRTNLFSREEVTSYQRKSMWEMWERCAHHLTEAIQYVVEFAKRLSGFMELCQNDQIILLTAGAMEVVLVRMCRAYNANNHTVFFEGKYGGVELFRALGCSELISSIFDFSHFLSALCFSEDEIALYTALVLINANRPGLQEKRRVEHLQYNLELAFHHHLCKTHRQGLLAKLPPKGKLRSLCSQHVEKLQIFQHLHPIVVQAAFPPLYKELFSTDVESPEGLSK
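Luciferase reporter read in Schneider cells carrying Gal4-RORγ (mouse) and UAS-Photinus luciferase; cells given compound 1 h before 700 uM copper sulfate induction, then incubated 20 h at ambient temperature.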
Gal4-VP16 FLuc: counter-screen for ROR gamma inhibitors: Gal4-VP16 reporter; actives 3.5% (n = 310,000); Drosophila S2 Gal4-VP16 UAS-luciferase, luminescence, 20 h; Potency, µM (doses to about 53.6 µM), without a hit: at the highest dose activity, negative = inhibition, usual class: inhibitors;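 note: Gal4-VP16 expression switched on by copper sulfate through the metallothionein promoter; potency is the fitted concentration of half-maximal effect; nearly all actives have a fitted effect of over 50% in size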
Active calls of the source: *; ? = inconclusive; nt = no result given; [ ] = remark or other dose. Unless noted, calls come from the whole dose curve; as a rule, active = well fitted curve in the direction sought with a large enough effect; inconclusive = small, poorly fitted or top-dose-only effect, or another doubt; inactive = no such curve, though single readings can be large; an effect the other way counts as inactive or inconclusive. Unless noted, % is set by controls: 0 for no effect and ±100 for the full control effect.

SMILES	ELG1 repair inh	B2AR arrestin	TSHR antagonist	RORgamma inh	Gal4-VP16 FLuc
CCn1c(-c2cccn(Cc3ccc(Cl)cc3Cl)c2=O)n[nH]c1=S	-15.2%	-0.4%	36.3	10µM*	-16.8%
S=C(Nc1ccccc1)N1CCn2c1nc1ccccc12	-1.8%	?	-11.7	0.562µM*	5.01µM*
CN1/C(=C\C(=O)CSc2cccc[n+]2[O-])C(C)(C)c2ccccc21	-4.1%	4.1%	-0.8	7.08µM*	?
C=C1CCN(C(CC(C)C)C(=O)Nc2nc3ccc(Cl)cc3s2)S(=O)(=O)c2ccccc21 (stereo unspecified)	nt	nt	nt	-13.5%	-2.5%
N#Cc1ccc(NC(=O)Nc2ccc(Oc3ccc(NC(=O)Nc4ccc(C#N)cc4)cc3)cc2)cc1	?	-0.8%	-26.5	?	12.6µM*
CCC(C(=O)NCCc1c[nH]c2ccc(C)cc12)c1ccccc1 (stereo unspecified)	-13.6%	-0.3%	-9.7	2.1%	4.7%
c1cncc(CNc2nc(-c3ccoc3)nc3ccccc23)c1	nt	nt	nt	4.2%	5.5%
CCCC(=O)Nc1nc2ccc(OCC)cc2s1	?	3.2%	-2.2	?	-26.4%
Cc1cc(O)c(C(C)C)cc1N=Cc1cc([N+](=O)[O-])ccc1O	9.9%	-0.6%	-2.4	10µM*	?
C/C(=N\NC(=O)c1ccn(C)n1)c1ccc(NC(=O)C2CCCC2)cc1	-14.6%	-1.5%	0.2	5.5%	16.7%
COc1ccc(CNC(=O)c2c(C)nc3ccccn23)cc1	13µM*	2.8%	2.4	?	?
CCOC(=O)N/N=C1/C[C@@H](O)[C@@H](O)[C@@H]2[C@@H]3C(=O)N(C(C)(C)C)C(=O)[C@H]3CC[C@H]12	nt	nt	nt	-11.2%[10 µM]	-1.2%[10 µM]
COc1ccc(C)cc1NC(=O)CCCN1C(=S)NC(C)(C)CC1C (stereo unspecified)	2.2%	-0.4%	-3.1	1µM*	4.47µM*
CC(C)[C@H](NS(=O)(=O)c1ccc2c(c1)OCCO2)C(=O)OCC(=O)Nc1cc(Cl)ccc1Cl	18.4µM*	-0.4%	-9.3	8.1%	?
CCn1cc(CN2CCCC(C(=O)Nc3cccc(-n4cccn4)c3)C2)c(C)n1 (stereo unspecified)	-2.9%	0.5%	-6.1	-1.8%	0.2%
COc1ccccc1CN1CC(C(=O)NCc2c(F)ccc(C)c2F)CCC1=O (stereo unspecified)	?	0.3%	28.3	?	-0.1%
O=C(O)c1ccc2c(c1)C(=O)N([C@H](Cc1ccc(Cl)cc1)C(=O)O)C2=O	nt	-0.3%	-4.8	-21.6%	1.9%
O=C(C1CCN(c2ncnc3c2nc2n3CCCCC2)CC1)N1CCN(c2cccc(Cl)c2)CC1	2.31µM*	0.2%	-31.7	-1.4%	?
CCCCNC(=S)N/N=C/c1ccc(OCC(=O)Nc2c(C)cc(C)cc2C)c(OC)c1	-0.9%	4.3%	-4.9	?	5.01µM*
CC[C@H](C)[C@H]1O[C@]2(CC[C@@H]1C)C[C@@H]1C[C@@H](C/C=C(\C)[C@H](O[C@@H]3C[C@H](OC)[C@H](O[C@@H]4C[C@H](OC)[C@@H](O)[C@H](C)O4)[C@H](C)O3)[C@@H](C)/C=C/C=C3\CO[C@@H]4[C@H](O)C(C)=C[C@@H](C(=O)O1)[C@]34O)O2	nt	nt	nt	5.7%[10 µM]	?
COC(=O)c1sccc1NC(=O)CC1C(=O)NCCN1C(=O)Nc1ccc(OCc2ccccc2)cc1 (stereo unspecified)	11.6µM*	-0.1%	-8.2	21.7%	1.0%
Cc1ccc2nc(C)c(CN3CCN(c4ccc([N+](=O)[O-])cc4Cl)CC3)n2c1	2.31µM*	0.1%	-25.0	14.1µM*	7.08µM*
CCCNC(=O)C(Cc1ccccc1)NC(=O)c1ccccc1 (stereo unspecified)	23.1%	0.1%	-3.3	nt	nt
O=C(Nc1cccc(O)c1)c1c(O)c2ccccc2[nH]c1=O	?	-0.9%	2.2	5.8%	-18.8%
N#CCc1c(C#N)c(N)nc(N2CCN(S(=O)(=O)c3ccccc3)CC2)c1C#N	9.2µM*	-0.3%	-4.1	?	-2.8%
SMILES	ELG1 repair inh	B2AR arrestin	TSHR antagonist	RORgamma inh	Gal4-VP16 FLuc
N#Cc1ccc(NC(=O)CNc2cc(S(=O)(=O)N3CCOCC3)ccc2NCC2CCCO2)cc1 (stereo unspecified)	8.2µM*	0.0%	1.0	3.5%	-3.5%
O=c1c(O)c(-c2cc(O)c(O)c(O)c2)oc2cc(O)ccc12	nt	nt	nt	-29.2%	-16.0%
CC(C)(C)c1ccc(-c2noc(CCC(=O)Nc3cccnc3)n2)cc1	-3.5%	-0.4%	-12.5	0.0631µM*	?
O=C(Nc1ccc(N2CCOCC2)cc1)c1cc(-c2ccncc2)nc2ccccc12	?	0.1%	-3.2	4.7%	-0.9%
OCCN1CCN(CC(O)COc2ccc3ccccc3c2)CC1 (stereo unspecified)	1.4%	0.2%	0.4	-4.2%	-7.9%
N#CCCN(C(=O)c1ccco1)c1ccccc1	2.9%	-0.4%	8.6	1.41µM*	9.0%
NC(=O)OC[C@@H]1[C@H](NC(=O)/C(=N/OCC(=O)O)c2csc(N)n2)C(=O)N1S(=O)(=O)O	nt	nt	nt	-2.4%	-9.1%
COc1ccc2c(Cl)c(C(=O)NN)sc2c1	-1.6%	-0.9%	7.0	11.2µM*	?
O=c1c(-c2cccs2)nc2cnc(N3CCOCC3)nc2n1CCc1ccccc1	nt	nt	nt	-24.2%	-5.9%
O=C(NNC(=O)c1ncc(Cl)c(Cl)c1Cl)c1ccc(F)cc1	19.4%	0.3%	10.0	7.08µM*	5.01µM*
Cc1ccc(-c2cc(C(=O)N(C)CC(=O)Nc3ccccc3Br)c3ccccc3n2)o1	5.17µM*	-0.3%	-3.8	nt	nt
CCOC(=O)CCN1C(=O)[C@H]2[C@H]3[C@H](O)[C@H](O)C/C(=N/O[C@@H]4O[C@@H](COC(C)=O)[C@@H](OC(C)=O)[C@@H](OC(C)=O)[C@H]4OC(C)=O)[C@@H]3CC[C@@H]2C1=O	nt	nt	nt	1.0%[10 µM]	-3.5%[10 µM]
Cc1nc2cc(NC(=O)C3COc4ccccc4O3)ccc2s1 (stereo unspecified)	?	0.4%	18.6	25.3%	12.5%
Cc1cc(C)nc(N2CCCC(CCC(=O)NCc3ccc(F)c(F)c3)C2)n1 (stereo unspecified)	-16.7%	-0.9%	1.4	5.4%	10.1%
COc1ccc(CNC(=O)C(c2ccc(C)cc2)N(Cc2cccs2)C(=O)c2ccc3c(c2)OCCO3)cc1 (stereo unspecified)	?	0.3%	16.2	36.9%	0.0%
CO[C@H]1COC(=O)C/C=C\[C@H](C)[C@@H](OC)COC(=O)[C@H](C)COC(=O)C/C=C\[C@@H]1C	nt	nt	nt	5.4%[10 µM]	-2.0%[10 µM]
Cc1cccc(N=C2NN=C(c3ccc4c(c3)OCCO4)CS2)c1	?	1.0%	7.0	7.94µM*	?
COc1cccc(CNc2nc3ccccc3n2CCN2CCCCC2)c1OC	?	6.7%	9.3	18.5%	-14.9%

Compound activity as filed in PubChem BioAssay.
